The target of assay [1] is RAC-alpha serine/threonine-protein kinase (Homo sapiens) (UniProt P31749). The note with it: at 0.1 µM.
Assay [2] has the same target. The note with it: at 1 µM.
In assay [3] the target is RAC-beta serine/threonine-protein kinase (Homo sapiens) (UniProt P31751). As to conditions: at 0.1 µM.
For assay [4] the target is unchanged. As to conditions: at 1 µM.
Assay [5] deals with RAC-gamma serine/threonine-protein kinase (Homo sapiens) (UniProt Q9Y243). As to conditions: at 0.1 µM.
The target is the same in assay [6]. The note with it: at 1 µM.
Assay [7] addresses G protein-coupled receptor kinase 6 (Homo sapiens) (UniProt P43250). The note with it: at 0.1 µM.
For assay [8] the target is unchanged. The note with it: at 1 µM.
Assay [9] concerns the target T1, Rhodopsin kinase GRK7 (Homo sapiens) (UniProt Q8WTQ7).
T1 sequence (whole entry): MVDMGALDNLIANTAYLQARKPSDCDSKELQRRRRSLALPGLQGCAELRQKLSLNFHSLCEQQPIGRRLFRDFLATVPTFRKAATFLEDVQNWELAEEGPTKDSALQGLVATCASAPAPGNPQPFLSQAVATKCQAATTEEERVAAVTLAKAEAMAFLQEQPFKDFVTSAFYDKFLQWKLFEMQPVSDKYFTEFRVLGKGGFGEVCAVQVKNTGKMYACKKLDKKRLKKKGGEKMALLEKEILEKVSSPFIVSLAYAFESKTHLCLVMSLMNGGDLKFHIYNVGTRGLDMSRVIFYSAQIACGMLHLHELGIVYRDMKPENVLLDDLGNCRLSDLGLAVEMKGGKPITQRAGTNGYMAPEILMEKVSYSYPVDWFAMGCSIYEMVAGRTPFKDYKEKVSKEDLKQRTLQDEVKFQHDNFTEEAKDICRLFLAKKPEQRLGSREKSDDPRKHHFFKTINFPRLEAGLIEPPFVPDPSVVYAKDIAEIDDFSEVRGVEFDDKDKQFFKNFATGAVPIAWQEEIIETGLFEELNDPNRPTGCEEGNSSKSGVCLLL
As to conditions: at 0.1 µM.

Assay [10] concerns the target T1, Rhodopsin kinase GRK7 (Homo sapiens). The note with it: at 1 µM.
Assay [11] addresses Serine/threonine-protein kinase MRCK alpha (Homo sapiens) (UniProt Q5VT25). As to conditions: at 0.1 µM.
Assay [12] has the same target. As to conditions: at 1 µM.
The target in assay [13] is Serine/threonine-protein kinase MRCK beta (Homo sapiens) (UniProt Q9Y5S2). As to conditions: at 0.1 µM.
Sequence of Serine/threonine-protein kinase MRCK beta (Homo sapiens) (Q9Y5S2 whole entry): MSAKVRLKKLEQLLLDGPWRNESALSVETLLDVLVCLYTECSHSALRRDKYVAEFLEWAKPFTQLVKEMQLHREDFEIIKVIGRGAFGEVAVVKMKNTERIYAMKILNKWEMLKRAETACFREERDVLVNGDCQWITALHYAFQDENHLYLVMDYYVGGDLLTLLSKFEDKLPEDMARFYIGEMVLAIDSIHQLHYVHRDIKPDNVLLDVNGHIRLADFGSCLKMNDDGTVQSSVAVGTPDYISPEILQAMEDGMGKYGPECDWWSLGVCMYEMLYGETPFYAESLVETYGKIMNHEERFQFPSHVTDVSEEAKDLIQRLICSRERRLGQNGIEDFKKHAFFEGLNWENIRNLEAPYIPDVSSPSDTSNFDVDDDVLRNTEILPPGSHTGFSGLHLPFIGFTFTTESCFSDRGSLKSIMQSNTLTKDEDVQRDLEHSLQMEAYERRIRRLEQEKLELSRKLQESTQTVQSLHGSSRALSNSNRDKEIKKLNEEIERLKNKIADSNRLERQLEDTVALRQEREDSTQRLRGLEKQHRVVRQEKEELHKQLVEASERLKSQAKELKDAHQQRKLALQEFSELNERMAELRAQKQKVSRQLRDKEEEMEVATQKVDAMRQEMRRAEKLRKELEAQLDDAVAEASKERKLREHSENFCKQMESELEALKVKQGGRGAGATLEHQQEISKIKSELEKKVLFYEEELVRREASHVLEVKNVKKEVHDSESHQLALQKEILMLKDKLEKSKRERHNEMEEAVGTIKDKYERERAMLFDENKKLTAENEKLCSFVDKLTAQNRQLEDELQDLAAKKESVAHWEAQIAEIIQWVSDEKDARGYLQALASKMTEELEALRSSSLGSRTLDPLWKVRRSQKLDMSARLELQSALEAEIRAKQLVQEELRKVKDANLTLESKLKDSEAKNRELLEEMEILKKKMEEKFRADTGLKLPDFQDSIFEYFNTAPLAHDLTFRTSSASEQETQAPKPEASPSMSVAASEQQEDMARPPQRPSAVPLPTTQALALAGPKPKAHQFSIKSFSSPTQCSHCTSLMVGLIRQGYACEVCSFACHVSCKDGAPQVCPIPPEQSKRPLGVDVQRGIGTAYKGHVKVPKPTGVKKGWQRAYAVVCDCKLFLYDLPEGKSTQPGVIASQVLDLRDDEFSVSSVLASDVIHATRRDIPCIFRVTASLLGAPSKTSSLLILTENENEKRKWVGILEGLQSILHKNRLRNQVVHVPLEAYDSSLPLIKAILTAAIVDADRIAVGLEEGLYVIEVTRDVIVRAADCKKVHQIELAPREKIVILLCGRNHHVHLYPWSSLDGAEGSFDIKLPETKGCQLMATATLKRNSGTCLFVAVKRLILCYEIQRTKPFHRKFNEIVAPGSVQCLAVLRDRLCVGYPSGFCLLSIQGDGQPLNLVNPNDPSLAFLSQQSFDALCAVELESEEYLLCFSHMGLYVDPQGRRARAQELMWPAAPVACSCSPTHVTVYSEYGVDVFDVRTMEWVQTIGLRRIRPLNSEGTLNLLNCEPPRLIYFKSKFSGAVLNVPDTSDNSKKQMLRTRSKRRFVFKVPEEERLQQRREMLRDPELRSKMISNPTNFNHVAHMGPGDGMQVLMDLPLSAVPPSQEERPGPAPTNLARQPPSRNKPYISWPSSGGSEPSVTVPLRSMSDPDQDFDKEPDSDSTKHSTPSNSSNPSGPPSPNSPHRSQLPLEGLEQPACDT
The target is the same in assay [14]. As to conditions: at 1 µM.
Assay [15] concerns the target Ribosomal protein S6 kinase alpha-5 (Homo sapiens) (UniProt O75582). The note with it: at 0.1 µM.
Assay [16] shares this target. The note with it: at 1 µM.
Assay [17] addresses Ribosomal protein S6 kinase alpha-4 (Homo sapiens) (UniProt O75676). The note with it: at 0.1 µM.
For assay [18] the target is unchanged. The note with it: at 1 µM.
Assay [19] deals with Ribosomal protein S6 kinase beta-1 (Homo sapiens) (UniProt P23443). The note with it: at 0.1 µM.
For assay [20] the target is unchanged. As to conditions: at 1 µM.

The results in this text go back to ChEMBL document CHEMBL1961873, “Compounds: GSK PKIS; Assays: Nanosyn kinase panel” (2012).

Sequence of Ribosomal protein S6 kinase alpha-5 (Homo sapiens) (O75582 whole entry, looked up): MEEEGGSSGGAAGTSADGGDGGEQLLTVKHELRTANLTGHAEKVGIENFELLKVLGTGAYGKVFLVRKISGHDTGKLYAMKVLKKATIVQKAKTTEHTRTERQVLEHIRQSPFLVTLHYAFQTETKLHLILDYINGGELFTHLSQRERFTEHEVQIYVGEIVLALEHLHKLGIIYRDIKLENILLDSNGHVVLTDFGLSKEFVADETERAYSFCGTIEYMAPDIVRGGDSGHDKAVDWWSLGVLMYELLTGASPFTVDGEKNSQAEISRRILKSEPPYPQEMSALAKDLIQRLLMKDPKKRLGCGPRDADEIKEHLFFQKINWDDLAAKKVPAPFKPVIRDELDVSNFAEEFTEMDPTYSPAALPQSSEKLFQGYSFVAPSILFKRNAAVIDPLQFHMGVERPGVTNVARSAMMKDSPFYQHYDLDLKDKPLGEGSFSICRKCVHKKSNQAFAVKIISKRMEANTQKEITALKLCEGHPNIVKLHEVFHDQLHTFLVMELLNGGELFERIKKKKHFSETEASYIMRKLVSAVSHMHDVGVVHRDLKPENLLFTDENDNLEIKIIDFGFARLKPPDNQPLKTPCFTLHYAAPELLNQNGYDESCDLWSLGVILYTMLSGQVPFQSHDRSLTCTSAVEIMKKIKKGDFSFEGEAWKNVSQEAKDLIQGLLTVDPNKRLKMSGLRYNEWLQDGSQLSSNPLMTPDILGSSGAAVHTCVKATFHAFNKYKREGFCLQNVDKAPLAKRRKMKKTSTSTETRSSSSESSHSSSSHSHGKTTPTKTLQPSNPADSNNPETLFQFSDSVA
Sequence of G protein-coupled receptor kinase 6 (Homo sapiens) (P43250 whole entry, looked up): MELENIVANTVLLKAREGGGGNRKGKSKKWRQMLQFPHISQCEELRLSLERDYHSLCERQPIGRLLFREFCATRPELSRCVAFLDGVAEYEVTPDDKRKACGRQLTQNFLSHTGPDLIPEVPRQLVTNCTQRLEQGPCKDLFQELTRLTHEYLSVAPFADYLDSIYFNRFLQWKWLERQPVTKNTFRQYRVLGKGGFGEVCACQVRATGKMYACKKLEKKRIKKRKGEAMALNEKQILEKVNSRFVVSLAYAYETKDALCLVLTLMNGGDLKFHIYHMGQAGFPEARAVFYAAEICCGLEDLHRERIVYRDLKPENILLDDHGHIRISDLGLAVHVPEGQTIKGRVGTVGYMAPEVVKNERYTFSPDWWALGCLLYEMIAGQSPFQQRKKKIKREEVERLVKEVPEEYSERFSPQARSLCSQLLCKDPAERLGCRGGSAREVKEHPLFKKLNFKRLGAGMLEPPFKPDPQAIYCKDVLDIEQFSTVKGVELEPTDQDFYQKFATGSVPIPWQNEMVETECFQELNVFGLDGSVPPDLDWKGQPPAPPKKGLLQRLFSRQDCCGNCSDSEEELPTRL
Sequence of Serine/threonine-protein kinase MRCK alpha (Homo sapiens) (Q5VT25 whole entry): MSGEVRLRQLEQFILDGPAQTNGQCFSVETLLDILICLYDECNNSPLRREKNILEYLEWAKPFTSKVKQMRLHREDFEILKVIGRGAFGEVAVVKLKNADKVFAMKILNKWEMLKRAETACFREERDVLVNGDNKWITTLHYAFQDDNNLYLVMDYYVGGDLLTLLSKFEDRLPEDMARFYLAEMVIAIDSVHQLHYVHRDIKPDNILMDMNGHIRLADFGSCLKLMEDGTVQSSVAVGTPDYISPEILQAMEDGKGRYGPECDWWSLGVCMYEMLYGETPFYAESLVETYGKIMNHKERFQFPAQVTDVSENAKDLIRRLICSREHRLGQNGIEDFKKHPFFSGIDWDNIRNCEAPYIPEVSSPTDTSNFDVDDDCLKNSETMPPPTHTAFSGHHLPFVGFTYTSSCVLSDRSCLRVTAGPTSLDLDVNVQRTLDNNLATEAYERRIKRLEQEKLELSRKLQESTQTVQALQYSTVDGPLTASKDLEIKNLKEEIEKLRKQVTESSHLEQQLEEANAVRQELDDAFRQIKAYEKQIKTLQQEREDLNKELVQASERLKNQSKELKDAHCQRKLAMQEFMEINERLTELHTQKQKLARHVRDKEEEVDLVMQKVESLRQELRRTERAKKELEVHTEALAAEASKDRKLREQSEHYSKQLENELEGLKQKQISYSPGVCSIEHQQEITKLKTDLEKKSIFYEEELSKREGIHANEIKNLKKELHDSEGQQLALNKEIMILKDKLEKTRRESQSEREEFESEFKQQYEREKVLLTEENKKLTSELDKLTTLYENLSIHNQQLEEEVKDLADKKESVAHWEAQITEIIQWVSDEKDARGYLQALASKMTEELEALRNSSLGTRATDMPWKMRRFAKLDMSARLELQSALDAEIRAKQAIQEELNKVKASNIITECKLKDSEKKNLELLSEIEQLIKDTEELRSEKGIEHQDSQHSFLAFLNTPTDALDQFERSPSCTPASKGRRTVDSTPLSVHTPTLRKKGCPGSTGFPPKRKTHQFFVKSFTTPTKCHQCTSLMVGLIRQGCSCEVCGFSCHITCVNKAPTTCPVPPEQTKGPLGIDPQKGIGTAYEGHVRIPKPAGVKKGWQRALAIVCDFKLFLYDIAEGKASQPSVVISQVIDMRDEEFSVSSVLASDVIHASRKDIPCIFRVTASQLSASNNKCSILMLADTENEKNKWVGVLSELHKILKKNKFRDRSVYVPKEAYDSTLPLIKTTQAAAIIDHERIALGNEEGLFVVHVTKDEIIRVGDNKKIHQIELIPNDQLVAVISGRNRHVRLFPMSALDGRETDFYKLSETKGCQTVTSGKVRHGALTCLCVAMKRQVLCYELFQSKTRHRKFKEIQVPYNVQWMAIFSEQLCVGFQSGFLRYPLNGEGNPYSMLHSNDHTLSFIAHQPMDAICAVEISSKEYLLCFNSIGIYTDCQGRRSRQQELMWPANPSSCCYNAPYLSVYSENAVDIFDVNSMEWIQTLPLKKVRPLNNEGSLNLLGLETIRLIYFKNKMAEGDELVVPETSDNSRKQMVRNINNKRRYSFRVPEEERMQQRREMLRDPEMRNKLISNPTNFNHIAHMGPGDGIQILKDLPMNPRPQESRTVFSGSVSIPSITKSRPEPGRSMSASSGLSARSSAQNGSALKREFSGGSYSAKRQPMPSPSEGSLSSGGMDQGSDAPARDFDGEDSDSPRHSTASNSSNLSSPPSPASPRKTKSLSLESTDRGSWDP

On to `COc1ccc(-c2nn3ncccc3c2-c2ccnc(Nc3ccc4c(c3)OCCO4)n2)cc1`, for which the inhibition in assay [1] was -0.35%; in assay [2] it was -0.09%; in assay [3], -0.91%; in assay [4] it was -0.18%; in assay [5], 0.24%; in assay [6], 2.32%. For the same compound, the inhibition is -1.91% in assay [7]; -1.49% in [8]; 4.16% in assay [9]; 2.81% in assay [10]; -0.27% in [11]; -2.49% in [12]. The inhibition in assay [13] was 0.2%; in assay [14] it was 0%; in assay [15], 0.41%; in assay [16], -0.38%; in [17], 1.07%; in assay [18], -0.23%. Besides, the inhibition in [19] is 0.77%; in assay [20], -0.95%.

In the case of `CCn1c(-c2nonc2N)nc2c(C#CC(C)(C)O)nc(OC[C@H](N)c3ccccc3)cc21`, the inhibition in [1] was found to be 64.2%; in [2], 90.4%; in assay [3], 75.3%; in assay [4], 92%; in [5] it was 66.8%; in assay [6], 91.7%. Moreover, the inhibition in [7] amounted to 2.82%; in [8], 5.48%; in assay [9] it was 2.77%; in assay [10], 15%; in [11], 11.8%; in assay [12], 36.3%. For the same compound, the inhibition in [13] turned out to be 3.04%; in [14] it was 26.6%; in assay [15], 3.37%; in assay [16], 17.7%; in [17], 3.75%; in assay [18], 20.5%. For the same compound, the results for the inhibition in assay [19] and in assay [20] were 4.66% and 33.1%, respectively.

With `COc1cccc(-c2c[nH]c3c(N/N=C/c4ccncc4)ncnc23)c1`, the inhibition in assay [1] was 1.29%; in assay [2] it was 0.32%; in assay [3], 1.22%; in assay [4], -0.06%; in [5] it was 1.48%; in assay [6], -0.22%. The inhibition in assay [7] is -1.66%; in [8], -7.11%; in assay [9], 0.28%; in [10], -6.92%; in assay [11], 0.71%; in assay [12], 6.35%. The inhibition in assay [13] is 0.92%; in assay [14], 5.25%; in assay [15] it was 8.98%; in [16], 9.82%; in [17] it was 2.85%; in [18], 4.13%. The inhibition in [19] was 2.85%; in assay [20], 8.54%.

Regarding `CCNC(=O)O[C@H]1CN[C@H](C#Cc2cc3ncnc(Nc4ccc(OCc5cccc(F)c5)c(Cl)c4)c3s2)C1`, the inhibition in assay [1] was 1.21%; in assay [2] it was 0.9%; in assay [3], 3.39%; in [4], 2.59%; in assay [5], 1.29%; in assay [6], 1.95%. The inhibition in assay [7] was 2.11%; in assay [8] it was 4.14%; in assay [9] it was 2.34%; in [10] it was 2.31%; in assay [11] it was 0.37%; in assay [12] it was -0.19%. Also, the inhibition in assay [13] amounted to 1.07%; in assay [14], 0.37%; in [15] it was 3.18%; in assay [16] it was 2.55%; in [17], 1.61%; in assay [18] it was 2.66%. Also, the inhibition in assay [19] turned out to be 1.69%; in assay [20], 1.78%.

For the compound `c1ccc(-c2nc3n(c2-c2ccc4c(c2)OCO4)CCC3)nc1`, the inhibition was 0.15% in [1]; 0.19% in assay [2]; 0.67% in [3]; 0.83% in [4]; 0.55% in assay [5]; 0.06% in assay [6]. Besides, the inhibition in assay [7] was 3.19%; in assay [8], 2.38%; in [9], 1.13%; in [10], 3.19%; in [11] it was 1.51%; in assay [12], -0.39%. Also, the inhibition worked out at 1.65% in [13]; 4.63% in assay [14]; 8.97% in assay [15]; 8.14% in assay [16]; 5.25% in [17]; 6.79% in [18]. The inhibition was found to be 1.12% in assay [19] and 0.67% in [20].

Take `O=C(Nc1n[nH]c2cc(-c3ccc(F)cc3)ccc12)C1CC1`: the inhibition in [1] was determined as 0.61%; in assay [2], 1.36%; in assay [3], 1.62%; in assay [4], 1.6%; in assay [5] it was 0.49%; in [6] it was 1.05%. For the same compound, the inhibition was found to be 1.59% in assay [7]; 1.04% in [8]; 4.1% in assay [9]; 7.25% in assay [10]; 0.19% in assay [11]; 0.87% in [12]. Moreover, the inhibition in assay [13] came out at 0.84%; in [14], 5.66%; in assay [15], 13.8%; in [16] it was 13.6%; in assay [17], 6.38%; in assay [18], 8.25%. For the same compound, the figures for the inhibition in [19] and in assay [20] were 2% and 2.94%, respectively.

As for `Cc1ccc2c(-c3ccnc(Nc4ccccc4)n3)c(-c3ccc(F)cc3)nn2n1`, the inhibition in [1] turned out to be 0.59%; in assay [2], 0.99%; in assay [3] it was 2.02%; in assay [4] it was 1.95%; in [5] it was 1.53%; in assay [6], 1.01%. In addition, the inhibition is 0.38% in [7]; -3.54% in assay [8]; 1.12% in [9]; -6.29% in assay [10]; 1.01% in assay [11]; 7.71% in assay [12]. Further, the inhibition in assay [13] amounted to 1.04%; in [14], 1.94%; in assay [15] it was 3.46%; in assay [16] it was 3.65%; in assay [17], 0.97%; in [18], 3.78%. Besides, the results for the inhibition in [19] and in [20] were 1.87% and 3.16%, respectively.

The term inhibition denotes the drop in the measured response relative to a control, in per cent.
